# Data from PubChem BioAssay AID1159580 (chemical genetic matrix, 2015).
# The campaign covered roughly 5,500 compounds. About 2,000 (36%) were called active. Roughly 18% stayed inconclusive and do not appear here. The list shows a part of the results. Values without a mark were called inactive. Rule as the data show it: active = normalized growth mostly below about 0.91 (no sharp cut-off); inconclusive = no clear call, values can overlap the other calls; inactive = mostly above about 0.92.
# Experiment: chemical genetic growth profiling, strain panel (AID 1159580);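 also: tested at 20 µM; growth read once vehicle control cultures reached saturation at 30 °C; 1 = growth at the plate median or of vehicle wells; lower values mean less growth of the strain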
# Conditions: S. cerevisiae deletion strains, growth OD
# [1] = locus YAR019C, strain CDC15, stronger effect = lower value
# [2] = locus YBL105C, strain PKC1, stronger effect = lower value
# [3] = locus YBR135W, strain CKS1, stronger effect = lower value
# [4] = locus YBR136W, strain MEC1, stronger effect = lower value
# [5] = locus YBR160W, strain CDC28, stronger effect = lower value
# [6] = locus YDL017W, strain CDC7, stronger effect = lower value
# [7] = locus YDL028C, strain MPS1, stronger effect = lower value
# [8] = locus YDL101C, strain DUN1, stronger effect = lower value
# [9] = locus YDL108W, strain KIN28, stronger effect = lower value
# [10] = locus YDL132W, strain cdc53, stronger effect = lower value
# [11] = locus YDL214C, strain PRR2, stronger effect = lower value
# [12] = locus YDR052C, strain DBF4, stronger effect = lower value
# [13] = locus YDR054C, strain cdc34, stronger effect = lower value
# [14] = locus YDR226W, strain ADK1, stronger effect = lower value
# [15] = locus YDR477W, strain SNF1, stronger effect = lower value
# [16] = locus YER123W, strain YCK3, stronger effect = lower value
# [17] = locus YER133W, strain GLC7, stronger effect = lower value
# [18] = locus YFL009W, strain cdc4, stronger effect = lower value
# [19] = locus YFL029C, strain CAK1, stronger effect = lower value
# [20] = locus YFR003C, strain YPI1, stronger effect = lower value
# [21] = locus YFR019W, strain FAB1, stronger effect = lower value
# [22] = locus YFR028C, strain CDC14, stronger effect = lower value
# [23] = locus YGR040W, strain KSS1, stronger effect = lower value
# [24] = locus YGR052W, strain FMP48, stronger effect = lower value
# [25] = locus YGR092W, strain DBF2, stronger effect = lower value
# [26] = locus YHR030C, strain SLT2, stronger effect = lower value
# [27] = locus YHR079C, strain IRE1, stronger effect = lower value
# [28] = locus YHR082C, strain KSP1, stronger effect = lower value
# [29] = locus YHR205W, strain SCH9, stronger effect = lower value
# [30] = locus YIL147C, strain SLN1, stronger effect = lower value
# [31] = locus YJL095W, strain BCK1, stronger effect = lower value
# [32] = locus YJL128C, strain PBS2, stronger effect = lower value
# [33] = locus YJL157C, strain FAR1, stronger effect = lower value
# [34] = locus YJR016C, strain ILV3, stronger effect = lower value
# [35] = locus YJR066W, strain TOR1 (second series), stronger effect = lower value
# [36] = locus YJR066W, strain TOR1, stronger effect = lower value
# [37] = locus YKL048C, strain ELM1, stronger effect = lower value
# [38] = locus YKL067W, strain YNK1, stronger effect = lower value
# [39] = locus YKL101W, strain HSL1, stronger effect = lower value
# [40] = locus YKL193C, strain SDS22, stronger effect = lower value
# [41] = locus YKL203C, strain TOR2, stronger effect = lower value
# [42] = locus YLR113W, strain HOG1, stronger effect = lower value
# [43] = locus YLR133W, strain CKI1, stronger effect = lower value
# [44] = locus YLR403W, strain SFP1, stronger effect = lower value
# [45] = locus YML070W, strain DAK1, stronger effect = lower value
# [46] = locus YMR001C, strain CDC5, stronger effect = lower value
# [47] = locus YMR205C, strain PFK2 (second series), stronger effect = lower value
# [48] = locus YMR277W, strain FCP1, stronger effect = lower value
# [49] = locus YNL006W, strain LST8, stronger effect = lower value
# [50] = locus YNL020C, strain ARK1, stronger effect = lower value
# [51] = locus YNL161W, strain CBK1, stronger effect = lower value
# [52] = locus YNL183C, strain NPR1, stronger effect = lower value
# [53] = locus YNL207W, strain RIO2, stronger effect = lower value
# [54] = locus YNL222W, strain SSU72, stronger effect = lower value
# [55] = locus YNL307C, strain MCK1 (second series), stronger effect = lower value
# [56] = locus YOL078W, strain AVO1, stronger effect = lower value
# [57] = locus YOL136C, strain PFK27, stronger effect = lower value
# [58] = locus YOR061W, strain CKA2, stronger effect = lower value
# [59] = locus YOR119C, strain RIO1, stronger effect = lower value
# [60] = locus YOR231W, strain MKK1, stronger effect = lower value
# [61] = locus YOR329C, strain SCD5, stronger effect = lower value
# [62] = locus YPL031C, strain PHO85, stronger effect = lower value
# [63] = locus YPL153C, strain RAD53, stronger effect = lower value
# [64] = locus YPL204W, strain HRR25, stronger effect = lower value
# [65] = locus YPL209C, strain IPL1, stronger effect = lower value
# [66] = locus YPL256C, strain CLN2, stronger effect = lower value
# [67] = locus YPR025C, strain CCL1, stronger effect = lower value
# [68] = locus YPR106W, strain ISR1, stronger effect = lower value
# [69] = locus YPR111W, strain DBF20, stronger effect = lower value
# [70] = strain NNK1, stronger effect = lower value
# [71] = strain TSCII, stronger effect = lower value
structure (smiles),measurement,setting,value
O=C(NNc1ccccc1)c1cc(-c2ccc(Cl)cc2)oc1C(F)(F)F,normalized growth,[1],0.947
same,normalized growth,[2],0.952
same,normalized growth,[3],0.934
same,normalized growth,[4],0.952
same,normalized growth,[5],0.942
same,normalized growth,[6],0.949
same,normalized growth,[7],0.957
same,normalized growth,[8],0.973
same,normalized growth,[9],0.95
same,normalized growth,[10],0.953
same,normalized growth,[11],0.714
same,normalized growth,[12],0.956
same,normalized growth,[13],0.94
same,normalized growth,[14],0.951
same,normalized growth,[15],0.615 (active)
same,normalized growth,[16],0.522 (active)
same,normalized growth,[17],0.629 (active)
same,normalized growth,[18],0.958
same,normalized growth,[19],0.943
same,normalized growth,[20],0.958
same,normalized growth,[21],0.779
same,normalized growth,[22],0.942
same,normalized growth,[23],0.622 (active)
same,normalized growth,[24],0.38 (active)
same,normalized growth,[25],0.434 (active)
same,normalized growth,[26],0.289 (active)
same,normalized growth,[27],0.541
same,normalized growth,[28],0.5 (active)
same,normalized growth,[29],0.624
same,normalized growth,[30],0.96
same,normalized growth,[31],0.293 (active)
same,normalized growth,[32],0.975
same,normalized growth,[33],0.75
same,normalized growth,[34],0.95
same,normalized growth,[35],0.66
same,normalized growth,[36],0.456 (active)
same,normalized growth,[37],0.762 (active)
same,normalized growth,[38],0.686 (active)
same,normalized growth,[39],0.521 (active)
same,normalized growth,[40],0.954
same,normalized growth,[41],0.636 (active)
same,normalized growth,[42],0.234 (active)
same,normalized growth,[43],0.678 (active)
same,normalized growth,[44],0.653 (active)
same,normalized growth,[45],0.465 (active)
same,normalized growth,[46],0.942
same,normalized growth,[47],0.667 (active)
same,normalized growth,[48],0.953
same,normalized growth,[49],0.96
same,normalized growth,[50],0.683 (active)
same,normalized growth,[51],0.944
same,normalized growth,[52],0.697
same,normalized growth,[53],0.959
same,normalized growth,[54],0.931
same,normalized growth,[55],0.549 (active)
same,normalized growth,[56],0.952
same,normalized growth,[57],0.727
same,normalized growth,[58],0.795
same,normalized growth,[59],0.684 (active)
same,normalized growth,[60],0.46 (active)
same,normalized growth,[61],0.957
same,normalized growth,[62],0.443 (active)
same,normalized growth,[63],0.339 (active)
same,normalized growth,[64],0.58 (active)
same,normalized growth,[65],0.926
same,normalized growth,[66],0.492 (active)
same,normalized growth,[67],0.951
same,normalized growth,[68],0.933
same,normalized growth,[69],0.931
same,normalized growth,[70],0.939
same,normalized growth,[71],0.95
O=C(Nc1ccncc1)c1cc(-c2ccccc2)oc1C(F)(F)F,normalized growth,[1],0.99
same,normalized growth,[2],0.985
same,normalized growth,[3],0.991
same,normalized growth,[4],0.988
same,normalized growth,[5],0.983
same,normalized growth,[6],0.991
same,normalized growth,[7],0.993
same,normalized growth,[8],0.992
same,normalized growth,[9],0.991
same,normalized growth,[10],0.979
same,normalized growth,[11],0.953
same,normalized growth,[12],0.989
same,normalized growth,[13],0.981
same,normalized growth,[14],0.989
same,normalized growth,[15],0.973
same,normalized growth,[16],0.946
same,normalized growth,[17],0.976
same,normalized growth,[18],0.99
same,normalized growth,[19],0.984
same,normalized growth,[20],0.99
same,normalized growth,[21],0.993
same,normalized growth,[22],0.984
same,normalized growth,[23],0.962
same,normalized growth,[24],1
same,normalized growth,[25],0.949
same,normalized growth,[26],1
same,normalized growth,[27],0.941
same,normalized growth,[28],1.01
same,normalized growth,[29],0.998
same,normalized growth,[30],0.994
same,normalized growth,[31],0.991
same,normalized growth,[32],0.958
same,normalized growth,[33],0.952
same,normalized growth,[34],0.988
same,normalized growth,[35],0.937
same,normalized growth,[36],1.03
same,normalized growth,[37],0.976
same,normalized growth,[38],0.968
same,normalized growth,[39],0.977
same,normalized growth,[40],0.988
same,normalized growth,[41],1.04
same,normalized growth,[42],0.843 (active)
same,normalized growth,[43],0.975
same,normalized growth,[44],0.987
same,normalized growth,[45],0.951
same,normalized growth,[46],0.996
same,normalized growth,[47],0.973
same,normalized growth,[48],0.993
same,normalized growth,[49],0.992
same,normalized growth,[50],0.985
same,normalized growth,[51],0.982
same,normalized growth,[52],0.965
same,normalized growth,[53],0.98
same,normalized growth,[54],0.977
same,normalized growth,[55],0.976
same,normalized growth,[56],0.988
same,normalized growth,[57],0.953
same,normalized growth,[58],0.991
same,normalized growth,[59],1.03
same,normalized growth,[60],0.908
same,normalized growth,[61],0.998
same,normalized growth,[62],0.964
same,normalized growth,[63],0.959
same,normalized growth,[64],0.953
same,normalized growth,[65],0.976
same,normalized growth,[66],0.868
same,normalized growth,[67],0.99
same,normalized growth,[68],0.979
same,normalized growth,[69],0.98
same,normalized growth,[70],0.993
same,normalized growth,[71],0.989
